Results on 7 molecules are retold here after paper PMC12136788.

First the molecules themselves.
T1: UNK ZnF1-3 (human, UniProt Q9C0B0 31-174)
T1 sequence: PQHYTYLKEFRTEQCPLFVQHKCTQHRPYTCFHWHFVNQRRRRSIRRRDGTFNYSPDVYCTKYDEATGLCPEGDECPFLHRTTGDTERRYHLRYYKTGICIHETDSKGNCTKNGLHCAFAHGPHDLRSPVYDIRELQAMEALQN

B1: chr2:160855017:160855018:-_ENSMUSG00000057133_ENSMUST00000039782|mus_mus|FALSE|FALSE (ssRNA)
RNA: GGGAGUUCUACAGUCCGACGAUCAUCCUUUUCCAGUUCUUCCAUUGUGGCCCAUUUACAAUGUAAAUAGGAAAAAUUUCUAUACUUAACGUAGAAAAGCUCUAGGUCGAAUGGAGGUUCUCCUGGGUGAACCUCCUGGACAGUCAACAGAGGAUUGAGCAUCA
B2: chr7:150915252:150915253:-_ENSG00000033050_ENST00000287844|hu_mus|FALSE|FALSE (ssRNA)
RNA: GGGAGUUCUACAGUCCGACGAUCCUUCCCUGCUCCAUUGGGUCCUACCAGAGCCACUCGUGUGUCAAGAUCAAUACCAAAUUCUAGAUUAUUGUAGAUGCAAGGCCCGUCUUUCGUAUAUUUGAAGCUCACGUUCUGCACCAUCAACAGAGGAUUGAGCAUCA
B3: chr2:78753848:78753849:+_ENSMUSG00000027011_ENSMUST00000028398|mus_mus|FALSE|FALSE (ssRNA)
RNA: GGGAGUUCUACAGUCCGACGAUCGUUAUCUCCUUUAGGCCCAGCACUGCAGUUAGGAGGAGGAUCAAGGGUUAUCUCUGCUAGCUCCUUCUGAAUUCUUUUAGCACUAGUGGAUAACUUAGCAGUCGUUUUGCUAGAGAGUUUCAACAGAGGAUUGAGCAUCA
B4: chr11:30747457:30747458:+_ENSMUSG00000040850_ENSMUST00000041231|mus_mus|motif|central (ssRNA)
RNA: GGGAGUUCUACAGUCCGACGAUCACCCUUAAAGAGGCAGAAACGCCGGGGACUAAACUUAUCUCUUCCUUUUCUGUCUUCGGAAGAUAGAAAUGUGAUUAACUGCUCAACAAACUUAGGAUCAGAAAAACGAUCAUAUAUAAUCAACAGAGGAUUGAGCAUCA
B5: chr2:4828950:4828951:+_ENSMUSG00000026662_ENSMUST00000115019|mus_hu|motif|central (ssRNA)
RNA: GGGAGUUCUACAGUCCGACGAUCUAAAAUCUAGUUUUUCCCGAUAAAUUGUACUUUAGGCAAAACCCUCCCAACGCUUCGGAAAUAAUACUAAAAGGGGCAUCUGAUUAUACAAGAGCAAUUUAAAAAAUUAAAUAUUUAUUUCAACAGAGGAUUGAGCAUCA
B6: chr11:43534790:43534791:+_ENSMUSG00000044950_ENSMUST00000129229|mus_mus|FALSE|FALSE (ssRNA)
RNA: GGGAGUUCUACAGUCCGACGAUCUCUGAUUUUCUCAUGUGUUCUCCAUUCAUUAAACAAGAAAAAUUAAGGGGUUUCAUACUAUGUAUUUAGCAAAGACAAGGAAAUCUGAAAUCUCUGUUAAGAAUUCAUGUUCCAUGCACCCAACAGAGGAUUGAGCAUCA
B7: chr2:4828950:4828951:+_ENSMUSG00000026662_ENSMUST00000115019|mus_hu|FALSE|FALSE (ssRNA)
RNA: B5 RNA with G80U, G81A

Residue numbers refer to the chain shown, from its start. Over roughly 24,000 sequences, “enrichment r” has its median near 0.99; the highest 2% begin near 3.7. Shown is part of a subset that was picked to be rich in the highest values.

This assay deals with T1, UNK ZnF1-3. As to the kind of experiment: nsRBNS (natural sequence RNA bind-n-seq); RBNS binding buffer (assumed for nsRBNS): 25 mM Tris pH 7.5, 150 mM KCl, 3 mM MgCl2, 0.01% Triton X-100, 500 ug/ml BSA, 20 U/ml SUPERase-In, 4 C; UNK is unkempt and MSI1 is Musashi-1; names of the RNAs are library labels; protein concentration not given here; high values mean tight binding.
Turning to B1, the binding signal stood at 0.614 enrichment R.
The same measure for B2: 1.41 enrichment R.
The same measure for B3: 1.05 enrichment R; for B4: 0.632 enrichment R; for B5: 4.08 enrichment R.
The same measure for B6: 0.874 enrichment R; for B7: 6.73 enrichment R.
